The results in this text go back to PubChem BioAssay AID1446 (The Scripps Research Institute Molecular Screening Center, 2008).

Hit rate of the full screen: of about 220,000 compounds, about 2,400 (1.1%) were called active.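 Rule for the calls: active = inhibition above the campaign mean plus 3 SD over all tested compounds (cut at about 24% in these data); inactive = the rest.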 Many of the other results were omitted from the sample, so actives are more common in it than they were.

The assay in a line: reduced viability of JAK2V617F-dependent Ba/F3 cells, primary screen, JAK2V617F inhibitor project, cell-based, Ba/F3 EpoR-JAK2V617F, luminescence (AID 1446).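 Note: cytokine-independent growth of Ba/F3 cells driven by EpoR plus mutant JAK2; 0% = DMSO-treated cells and 100% = JAK inhibitor I control.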 Conditions: ATP luminescence, at 5.6 µM, hits give high values.
Turning to `COc1cc(OC)c(C(=O)NC2CC(C)(C)NC(C)(C)C2)cc1OC`, the inhibition was -0.48% (inactive).
For `COc1ccc(-c2csc(Nc3ccc(O)cc3)n2)cc1` the value was 65.8% (active); for `O=C(COC(=O)CNS(=O)(=O)c1ccccc1)NC12CC3CC(CC(C3)C1)C2`, 2.17% (inactive).
In the case of `C/[N+]([O-])=C\c1ccc([N+](=O)[O-])o1` it was -0.25% (inactive); in that of `Cc1ccc(NC(=O)OCc2cncs2)cc1`, 4.29% (inactive).
For `COc1ccc(N2CCN(C(=O)CCSCc3ccccc3F)CC2)cc1` the value was -2.23% (inactive); for `CC(C)(C)c1ccc(Oc2ccc(N)cc2)cc1`, 33.3% (active).
Regarding `CSC(=S)N/N=C/c1c[nH]c2ccccc12`, the inhibition was -3.06% (inactive).
For `CCOC(=O)CSC1=C(C#N)C(c2sccc2C)CC(=O)N1` (stereo not drawn) the value was 83.5% (active); for `CC(C)NC(=S)N1CCN(S(C)(=O)=O)CC1`, -5.62% (inactive); for `O=C(COC(=O)c1ccc(O)cc1)Nc1nccs1`, 0.51% (inactive).
For `CN(C)c1cc[n+](Cc2ccccc2)cc1` the value was 87.3% (active); for `CN(C)c1ccc(/C=N/N(Cc2ccccc2)c2ccccc2)cc1`, 3.41% (inactive).
In the case of `Fc1ccc2[nH]c3c(N4CCSCC4)ncnc3c2c1` it was -5.13% (inactive); in that of `CC(C)(C)NC(=O)COC(=O)c1cc(Br)ccc1Cl`, -5.58% (inactive).
Turning to `Cn1ccc(=Nc2ccc(NC(=O)c3ccc(N=c4ccn(C)c5ccc([N+](=O)[O-])cc45)cc3)cc2)cc1`, the inhibition was 34.4% (active).
For `CCCC(=O)Nc1nc2ccc(NC(=O)c3cccnc3)cc2s1` the value was 2.04% (inactive); for `Cc1[nH]n(C)c(=O)c1N=Nc1ccc(S(C)(=O)=O)cc1`, 1.06% (inactive).
As to `O=C(Nc1ccccc1-c1ccccc1)c1cccs1`, the inhibition is 6.54% (inactive).
Turning to `CCOC(=O)c1ccc(N=C2SC(C(=O)NC)CC(=O)N2CCc2ccccc2)cc1` (stereo not drawn), the inhibition is 1.63% (inactive).
In the case of `COc1ccc(Cn2c(=O)cc(C)[nH]c2=S)cc1` it was 2.03% (inactive); in that of `Cc1cc(C)nc(SCC(=O)N(C)C)n1`, -5.1% (inactive); in that of `COc1ccc(Nc2cc(=O)oc3ccccc23)cc1`, 55.1% (active).
In the case of `Cc1ccc(NC(=O)C(=O)NCc2ccco2)c(C)c1` it was -1.41% (inactive); in that of `CC1CCCCN1S(=O)(=O)c1ccc(S(=O)(=O)N(CC(=O)Nc2ccccc2)Cc2cccs2)cc1` (stereo not drawn), -2.37% (inactive).
In the case of `Cc1ccc(C(=O)NN(CCC#N)C2=NS(=O)(=O)c3ccccc32)cc1` it was -4.16% (inactive); in that of `COc1ccccc1N1CCN(CCCCOc2ccc(F)cc2)CC1`, -1.67% (inactive); in that of `CCN(CC)c1ccc(NC(=O)c2ccc(Cl)nc2)cc1`, 81.4% (active).
For the compound `Cc1cc(N2CCN(Cc3ccc4c(c3)OCO4)CC2)n2ncnc2n1`, the inhibition was 4.15% (inactive).
In the case of `CC(C)OCCCNc1ncnc2c1[nH]c1ccc(F)cc12` it was 64.7% (active); in that of `CSCC(=O)N1CCCC(C(=O)c2cc(F)ccc2F)C1` (stereo not drawn), 67.6% (active); in that of `CCOC(=O)c1c(-c2ccc(C)cc2)csc1/N=C(\C)C1=C(O)c2ccccc2C1=O`, -3.38% (inactive).
In the case of `O=C(N/N=C/c1coc2ccccc2c1=O)c1cc2ccccc2o1` it was 2.09% (inactive); in that of `Oc1ccc(N=Nc2nccs2)c(O)c1`, 8.36% (inactive).
In the case of `CCc1ccc(CN(C)Cc2nc(Cc3ccccc3)no2)nc1` it was 1.45% (inactive); in that of `COc1ccc(CCNC(=O)C(=O)NCC2CCNCC2)cc1OC`, -3.6% (inactive).
On to `CC(C)c1ccc(Nc2nnc(SCC(=O)c3nnc(-c4ccccc4)o3)s2)cc1`, for which the inhibition was 0.01% (inactive).
For `COc1ccccc1NC1=NC2(CCCC2)N=C(N)N1` the value was 1.28% (inactive); for `O=C(CCN1CCCCC1)N=Nc1c(O)[nH]c2ccccc12`, 1.24% (inactive).
For `CCc1ccc(NC(=O)N2CCN(c3ccccc3)CC2)cc1` the value was 0.49% (inactive); for `Cn1c(=O)c2c(nc(NCCc3ccccc3)n2Cc2ccccc2)n(C)c1=O`, 1.54% (inactive); for `CC(=O)NC(Cc1ccc(F)c(F)c1)C(=O)NC1CCN(c2nnnn2-c2ccccc2)CC1` (stereo not drawn), 1.68% (inactive).
For `CNCC(O)CN1CCN(c2ccccc2OC)CC1` (stereo not drawn) the value was -2.42% (inactive).
As for `CC1=C/C(=N\OS(=O)(=O)c2ccccc2)C=CC1=O`, the inhibition was 40.6% (active).
For `COc1ccc(OCC(=O)NNC(=O)c2cccc(C)c2)cc1` the value was -0.28% (inactive); for `Nc1cccc(CCc2nc3ccccc3[nH]2)c1`, -1.26% (inactive); for `CC(C)(C)c1ccc(CCC2OCC(CN3CCOCC3)O2)cc1` (stereo not drawn), 0.42% (inactive).
For `CC(=O)Nc1ccc(Nc2c3ccccc3nc3ccccc23)cc1` the value was 102% (active); for `S=c1[nH]nc(-c2ccccc2)n1/N=C/c1c[nH]c2ccccc12`, -2.71% (inactive).
For `CCCOC(=O)c1[nH]c2c(c1C)C(=O)CC(c1cc(OC)c(OC)c(OC)c1)C2` (stereo not drawn) the value was 17.1% (inactive).
Take `Cc1ccc(NC(=S)N(Cc2ccco2)C(C)c2cccs2)cc1` (stereo not drawn): the inhibition is 3.37% (inactive).
In the case of `COc1ccc(NS(=O)(=O)c2ccc(N3CCOCC3)c(NC(=O)c3ccccc3Br)c2)cc1` it was 2.5% (inactive); in that of `Cc1cc(N/N=C\c2ccc(Br)cc2)nc(-n2nc(C)cc2C)n1`, -1.35% (inactive); in that of `COc1ccccc1-c1nc(C#N)c(N2CCC(C(N)=O)CC2)o1`, -2.39% (inactive).
For `CCCOC(=O)c1[nH]c2c(c1C)C(=O)CC(c1cccs1)C2` (stereo not drawn) the value was 74.3% (active); for `CCN(CC)c1ccc(/C=N/Nc2nc(C)cc(C)n2)c(O)c1`, 2.26% (inactive).
Regarding `CC(=O)Nc1cccc(OCC(=O)/C=C2\N(C)c3ccccc3C2(C)C)c1`, the inhibition is 37.5% (active).
`CCCCOc1ccc(NC(=O)[C@@H]2CCCN2C(=O)C2CCN(S(=O)(=O)c3ccc(C)cc3)CC2)cc1`: the inhibition was 1.1% (inactive).
In the case of `O=[N+]([O-])c1cc(C(F)(F)F)ccc1NN=C1CCCC1` it was -0.95% (inactive); in that of `O=C(Nc1cccc(F)c1)c1ccc(S(=O)(=O)N2CCCC2)cc1`, 2.9% (inactive); in that of `CSCC(NS(=O)(=O)c1ccc(C)cc1)C(=O)O` (stereo not drawn), -0.95% (inactive).
`CCOC(=O)N1CCN(C(=O)C2CCN(c3ncnc4c3sc3cccc(F)c34)CC2)CC1`: the inhibition is 43.9% (active).
For `Fc1ccc(COc2ccc(-c3nnco3)cc2)cc1`, the inhibition was -2.6% (inactive).

By inhibition is commonly meant the drop in the measured response relative to a control, in per cent.
